Screening data from PubChem BioAssay.
Sampled rows, rich in hits. Any-hit rate of the full collection: about 11%.
ALDH1A1 inh: inhibitors of human aldehyde dehydrogenase 1A1. Potency, µM (series often up to 75.3 µM), for the others: at the highest dose activity, negative = inhibition, most hits filed as inhibitors. AID 1030. Purified ALDH1A1, NADH fluorescence, propionaldehyde substrate. hit rate 7.3% among 220,000. P00352;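 further: potency means the concentration at half of the fitted maximal effect; plate controls were no enzyme wells and a reference inhibitor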
HPGD inh: inhibitors of human 15-hydroxyprostaglandin dehydrogenase (HPGD); P15428; purified HPGD, NADH fluorescence kinetic, PGE2 substrate; Potency, µM, for the others: top-dose activity change, negative = inhibition, hits mostly inhibitors; hit rate 4.3% among 150,000; AID 894; further: potency means the concentration at half of the fitted maximal effect
Target sequence (P15428 whole entry, looked up): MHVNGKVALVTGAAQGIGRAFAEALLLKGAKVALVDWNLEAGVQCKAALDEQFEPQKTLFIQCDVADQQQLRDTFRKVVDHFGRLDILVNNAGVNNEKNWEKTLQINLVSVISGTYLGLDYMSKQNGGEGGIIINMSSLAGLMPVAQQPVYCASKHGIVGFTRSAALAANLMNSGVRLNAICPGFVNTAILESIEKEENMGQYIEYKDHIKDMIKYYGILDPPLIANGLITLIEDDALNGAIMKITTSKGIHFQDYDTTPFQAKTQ
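NADH formation kinetics: reaction with 30 uM PGE2 and 1 mM NAD+ (final), 20 nM enzyme, Tris-HCl pH 8 with Tween 20, after 15 min compound preincubation at room temperature. Fluorescence change, last versus first of five reads.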
PNC assembly inh: inhibitors of perinucleolar compartment assembly; activity change (PNC), negative = inhibition, % at 10 µM; hit rate 3.1% among 140,000; PC3M PTB-GFP, PNC prevalence imaging, 16 h; stronger effect = lower value;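 active means readout at or below -70, meaning at least 70% loss of cells showing the perinucleolar compartment, a nuclear body marking cancer cells; inconclusive means readout between -30 and a set limit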;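 further: plate controls were DMSO wells for no effect and camptothecin positive control wells for full effect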
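Compounds are pinned in duplicate onto adhered PC3M cells stably expressing GFP-tagged PTB and incubated 16 h at 37 C. Cells are then fixed, nuclei stained with Hoechst, and PNC-positive cells counted.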
* hit, by the source's call; ? = inconclusive; nt = no result shown; [ ] = remark or other dose. Unless noted, the call rests on the fitted dose curve; in most records, active means well fitted inhibition curve with a large enough effect (not every such curve was filed as active); inconclusive means small, poorly fitted or top-dose-only effect, or another doubt; inactive means no such curve, though single readings can be large or run the other way. Unless noted, on the % scale 0 is the no-effect control and ±100 the full control effect.

SMILES | ALDH1A1 inh | HPGD inh | PNC assembly inh
O=C(NC(=S)NNC(=O)[C@H]1C[C@@H]1c1ccccc1)c1ccc(F)cc1 | 25µM* | nt | nt
O=C(CSc1nnnn1-c1ccccc1)Nc1ncc2c(n1)CC(c1ccco1)CC2=O (configuration not stated) | 5µM* | -12% | -2
CC1CC2(CC(C)(C(=O)CSc3n[nH]c(-c4ccccc4Cl)n3)OC2=O)C(=O)O1 (configuration not stated) | 18µM* | ? | -20
CCOC(=O)c1c(NC(=O)c2cccs2)sc(C)c1CC | -13% | ? | 11
Cc1ccc(NC(=O)CN2C(=O)S/C(=C\c3cccn3-c3cccc(C(=O)O)c3)C2=O)cc1C | 2% | nt | nt
Cc1ccccc1NC(=O)CSc1[nH]c(=O)cc(C)c1C#N | -1% | -17% | -3
CC(C)C(OC(=O)c1nsc(Cl)c1Cl)C(=O)NCc1ccc2c(c1)OCO2 (configuration not stated) | -5% | 2.2µM* | -23
CN(C)c1ccc(C2OC(=O)C(C)(C)C(=O)C2(C)C)cc1 (configuration not stated) | 7% | nt | -6
COc1ccc(Oc2ncc3ncc(=O)n(CCc4ccccc4)c3n2)cc1 | 0.89µM* | -4% | nt
CCC(=O)NC(=S)NNC(=O)c1ccccc1[N+](=O)[O-] | 10µM* | nt | nt
CCOc1ccc(NC(=S)N2CCC(C(N)=O)CC2)cc1 | 5% | -12% | -26
COc1ccc(C2(C(=O)NCc3ccccc3Cl)CCOCC2)cc1OC | 3% | nt | nt
O=C(OCCCCN1C(=O)c2ccccc2C1=O)c1n[nH]c2ccccc12 | 9% | 32µM* | ?
CCCCNCc1cc(OCC)c(OCC(N)=O)cc1Br | -2% | -11% | -25
O=C1[C@H]2[C@H]3[C@H](O)[C@H](O)C/C(=N/OCc4ccccc4)[C@@H]3CC[C@@H]2C(=O)N1Cc1ccc2c(c1)OCO2 | -6%[13.5 µM] | nt | nt
COc1ccc(NC(=O)C/C(C)=N/NC(=O)C(=O)NC(C)C)c(OC)c1 | 3% | nt | nt
CCCN1C2CCCC1CC(NC(=O)Nc1cccc(C(C)=O)c1)C2 (configuration not stated) | 9% | 0% | ?
O=C1N/C(=N\c2ccccn2)SC1Cc1ccc(Cl)cc1 (configuration not stated) | 4% | nt | nt
CCCSc1nc(C)cc(=O)[nH]1 | 8% | -3% | -7
C=CCNC(=O)c1c(N)n(-c2ccc3c(c2)OCO3)c2nc3ccccc3nc12 | -2% | -24% | 24
O=C(C[n+]1ccccc1)N1c2ccccc2Sc2ccccc21 | 3.2µM* | nt | nt
CCOc1cc(NC(=S)NCCOC)c(OCC)cc1NC(=O)c1ccco1 | -4% | nt | nt
CC(C)CCNC(=O)c1ccc(-c2ccccc2)cc1 | 4% | nt | nt
O=C(O)/C=C(\Oc1ccccc1)C1(O)CCCCC1 | -2% | nt | nt
Oc1ccccc1C(=S)N1CCN(c2cccc(Cl)c2)CC1 | 10µM* | nt | nt
SMILES | ALDH1A1 inh | HPGD inh | PNC assembly inh
Cc1ccc(NC(=O)c2cccc(NC(=O)/C=C/c3ccco3)c2)cc1C | ? | -14% | 24
CCC1=C(OC(=O)N(CC)CC)N2C(=O)OC(=NCC3CC3)[C@]2(Cc2ccccc2)[C@H]2C1=CC[C@H]1C(=O)N(CC)C(=O)[C@H]12 | 2% | -4% | nt
O=C(O)c1ccc(S(=O)(=O)N(Cl)Cl)cc1 | ? | -8% | nt
CCOC(=O)c1c(C)n(C)c2ccc(OC)c([N+](=O)[O-])c12 | 16% | nt | nt
CC(C)(C)C(=O)CC1(O)C(=O)N(Cc2ccc(Cl)cc2)c2ccccc21 (configuration not stated) | ? | -7% | 16
Cn1nc(-c2ccccc2)c(N2CCCCC2)cc1=O | 28µM* | nt | nt
CS(=O)(=O)c1ncc(CO)n1Cc1ccccc1 | 4% | nt | nt
Cn1c(C[C@@H](O)c2nc3ccccc3n2C)nc2ccccc21 | 13%[13.5 µM] | -16% | nt
COc1ccc(NC(=O)CC2C(=O)N(c3ccc(OC)cc3)C(=O)N2Cc2ccc(OC)c(OC)c2)cc1 (configuration not stated) | 11% | nt | nt
CCCCCCN1C2=NCCN2c2ccccc21 | 11% | 5% | -107*
CC(=O)C1=C(C)NC(SCC(=O)c2ccc(F)cc2)=C(C#N)C1c1ccco1 (configuration not stated) | 13µM* | 25µM* | -19
Cc1cc(C)n(CCC(=O)Nc2cccc(F)c2)n1 | 0% | nt | nt
COc1ccc(-c2nc3c(c4c2CC(C)OC4)CN(CCC(C)C)CC3)cc1 (configuration not stated) | -10%[13.5 µM] | nt | nt
CC1CN(C(=O)N(C)C)CCN1C(=O)N(C)C (configuration not stated) | 3% | -4% | -127*
O=c1[nH]ncc(NCc2ccc(Cl)cc2)c1Cl | 5% | nt | nt
CS(=O)(=O)N1CCC2(CCCN(Cc3ccccc3)C2)CC1 | 12% | -5% | nt
